This is a sample that favours compounds with a hit; in the whole collection about 11% have one here.
IMPase Li cell – membrane-permeable IMPase blocker, potentiated with lithium; CHO-M1 cells, IP1 TR-FRET (IP-One), carbachol + lithium; Potency, µM (titrated, usually from 59.4 µM), usual class: inhibitors; 0.35% of 210,000 active; AID 1457;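 further: IP1 builds up when IMPase is blocked and the TR-FRET signal falls; nearly all actives have a fitted effect of over 50% in size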
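Readout is a homogeneous TR-FRET IP1 immunoassay (Ex 320, Em 665 and 620), where raised cytosolic IP1 lowers signal. Cells were CHO-M1 treated 30 min at 37C with test compounds plus a little lithium; AC50 values came from Hill-equation fitting.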
NPSR antagonist – blocks cAMP signaling of the human neuropeptide S receptor | Q6W5P4 | CHO-NPSR cells, cAMP TR-FRET, antagonist mode | Potency, µM (top dose mostly 38.3 µM), most hits filed as inhibitors | 1% of 220,000 active | AID 1461; further: nearly all actives have a fitted effect of over 50% in size
IMPase inh – IMPase inhibition in cells. P97697. CHO-M1 cells, IP1 accumulation, HTRF TR-FRET ratio. inhibition (IP1 accumulation), % at 46.1 µM. 120,000 tested, under 10 active. AID 901; active means well fitted curve in the direction sought with a large enough effect in the signal ratio, not every such curve was filed as active; inconclusive means small, poorly fitted or top-dose-only effect, or a change in a side signal; inactive means no such curve, though single readings can be large or run the other way; the % refers to the signal ratio;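 further: cells stimulated with carbachol in lithium chloride buffer; higher means more IMPase inhibition seen as more IP1 and lower FRET ratio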
Target sequence (P97697 whole entry, looked up): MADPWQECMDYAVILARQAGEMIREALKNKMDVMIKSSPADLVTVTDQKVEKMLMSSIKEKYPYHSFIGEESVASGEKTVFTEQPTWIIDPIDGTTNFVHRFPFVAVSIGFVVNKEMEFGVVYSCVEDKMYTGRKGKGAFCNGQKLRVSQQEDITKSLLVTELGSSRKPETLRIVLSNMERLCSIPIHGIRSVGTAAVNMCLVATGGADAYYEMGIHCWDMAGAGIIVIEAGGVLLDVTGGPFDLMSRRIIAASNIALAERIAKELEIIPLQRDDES
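CHO-M1 cells (CHO stably expressing M1 receptor), compound up to 46 uM final, stimulated with carbachol (50 uM as added) in buffer with 50mM LiCl, pH 7.4, 30 min at 37C. Cytosolic IP1 read by TR-FRET; AC50 from Hill fits.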
ALDH1A1 inh – blocks purified human ALDH1A1 activity; P00352; Purified ALDH1A1, NADH fluorescence, propionaldehyde substrate; Potency, µM (doses to about 75.3 µM), most hits filed as inhibitors; 7.3% of 220,000 active; AID 1030; active means well fitted inhibition curve with a large enough effect, not every such curve was filed as active; inconclusive means small, poorly fitted or top-dose-only effect, or another doubt; inactive means no such curve, though single readings can be large or run the other way
Target sequence (P00352 whole entry, looked up): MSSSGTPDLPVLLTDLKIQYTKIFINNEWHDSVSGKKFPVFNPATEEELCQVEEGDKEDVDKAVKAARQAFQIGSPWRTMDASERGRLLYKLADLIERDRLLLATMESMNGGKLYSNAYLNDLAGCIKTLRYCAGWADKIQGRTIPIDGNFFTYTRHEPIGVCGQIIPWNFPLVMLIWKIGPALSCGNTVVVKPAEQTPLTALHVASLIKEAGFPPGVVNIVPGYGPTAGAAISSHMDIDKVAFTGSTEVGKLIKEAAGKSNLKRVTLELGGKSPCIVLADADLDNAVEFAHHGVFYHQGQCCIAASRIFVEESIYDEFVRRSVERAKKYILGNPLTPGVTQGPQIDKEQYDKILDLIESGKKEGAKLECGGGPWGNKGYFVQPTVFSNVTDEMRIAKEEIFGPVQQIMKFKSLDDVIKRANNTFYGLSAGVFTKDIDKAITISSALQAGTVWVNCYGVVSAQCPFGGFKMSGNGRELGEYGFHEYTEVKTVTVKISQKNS
HPGD inh – blocks human HPGD enzyme activity; 4.3% of 150,000 active; purified HPGD, NADH fluorescence kinetic, PGE2 substrate; P15428; Potency, µM, actives largely listed as inhibitors; active means well fitted inhibition curve with a large enough effect, not every such curve was filed as active; inconclusive means small, poorly fitted or top-dose-only effect, or another doubt; inactive means no such curve, though single readings can be large or run the other way
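20 nM HPGD preincubated 15 min at room temperature with compound in 50 mM Tris-HCl pH 8, 0.01% Tween 20. Started with 1 mM NAD+ and 30 uM prostaglandin E2; NADH fluorescence (360/450 nm) read 5 times over 30-s intervals, last minus first.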
PNC inhibitor – blocks assembly of the perinucleolar compartment; PC3M PTB-GFP, PNC prevalence imaging, 16 h; active compounds read low; activity change (PNC), negative = inhibition, % at 10 µM; 3.1% of 140,000 active;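 active means readout at or below -70, meaning at least 70% loss of cells showing the perinucleolar compartment, a nuclear body marking cancer cells; inconclusive means readout between -30 and a set limit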
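Read-out is percentage of cells bearing a perinucleolar compartment, from automated 20x imaging of fixed, Hoechst-stained PC3M PTB-GFP cells. Cells were seeded 4 h, then exposed 16 h to compound (23 nl of library stock) in duplicate plates.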
A number is an active result. Unless noted, the call rests on the fitted dose curve; in most records, active means well fitted curve in the direction sought with a large enough effect; inconclusive means small, poorly fitted or top-dose-only effect, or another doubt; inactive means no such curve, though single readings can be large; an effect the other way counts as inactive or inconclusive.

What do the screens show for `COc1cc(N2C(=O)C=CC2=O)c(OC)cc1Cl`?
NPSR antagonist: inconclusive; ALDH1A1 inh: 8.91µM

Results for CCCCCCCCCc1nc2sc3c(c2c(=O)n1NC(=O)c1ccc([N+](=O)[O-])cc1)CC(C)(C)OC3 ?
IMPase Li cell: inactive; NPSR antagonist: inactive; ALDH1A1 inh: 7.08µM; HPGD inh: inactive; PNC inhibitor: inconclusive

Results for O=C1CCN(S(=O)(=O)c2ccc(Cl)cc2)N1 ?
IMPase Li cell: inactive; NPSR antagonist: inactive; IMPase inh: inactive; ALDH1A1 inh: inactive; HPGD inh: inactive; PNC inhibitor: inactive

How did Clc1ccc(-c2nnc(-c3ccco3)o2)cc1 do in these assays?
IMPase Li cell: inactive; NPSR antagonist: inactive; IMPase inh: inactive; ALDH1A1 inh: inconclusive; HPGD inh: inconclusive; PNC inhibitor: inactive

What do the screens show for `Cc1ccc(Nc2nnns2)cc1C`?
IMPase Li cell: inactive; NPSR antagonist: inactive; IMPase inh: inactive; ALDH1A1 inh: 4µM; HPGD inh: 22µM; PNC inhibitor: -82

Results for CCOC(=O)C1CCN(C(=O)c2cc3c(-c4ccc(OC)c(OC)c4)nn(C)c3s2)CC1 ?
IMPase Li cell: inactive; NPSR antagonist: inactive; IMPase inh: inactive; ALDH1A1 inh: inconclusive; HPGD inh: inconclusive; PNC inhibitor: inactive

Results for Cc1ccc(CSc2nnc(SCC(=O)N/N=C/c3ccccc3OCC(=O)O)s2)cc1 ?
NPSR antagonist: inactive

What do the screens show for `CCN(C(=O)CN(C)Cc1cccc(Cl)c1Cl)c1c(N)n(Cc2ccccc2)c(=O)[nH]c1=O`?
IMPase Li cell: inactive; NPSR antagonist: inactive; IMPase inh: inactive; ALDH1A1 inh: inactive; HPGD inh: inactive; PNC inhibitor: -98

How did CCOC(=O)c1cnc2ccc(Cl)cc2c1NCCN(C)C do in these assays?
IMPase Li cell: inactive; NPSR antagonist: inactive; IMPase inh: inconclusive; ALDH1A1 inh: inactive; HPGD inh: inactive; PNC inhibitor: inactive

What do the screens show for `C=CCSC1=N/C(=C\c2ccc(C(=O)O)cc2)C(=O)S1`?
IMPase Li cell: inactive; NPSR antagonist: inactive; ALDH1A1 inh: 3.5µM

How did Cc1[nH]c2ccccc2c1/C=N/NC(=O)CCC(=O)NCc1ccccc1 do in these assays?
IMPase Li cell: inactive; NPSR antagonist: inactive; ALDH1A1 inh: inactive

What do the screens show for `COc1ccc(OC)c(NC(=O)CSCC(=O)O)c1`?
IMPase Li cell: inactive; NPSR antagonist: inactive; IMPase inh: inactive; ALDH1A1 inh: 20µM; HPGD inh: inactive; PNC inhibitor: inactive

Results for Nn1c(-c2ccccc2)nc2ccccc2c1=O ?
IMPase Li cell: inactive; NPSR antagonist: inactive; ALDH1A1 inh: inactive

What do the screens show for `O=C1Nc2ccccc2S/C1=C/Nc1cccc(Cl)c1`?
IMPase Li cell: inactive; NPSR antagonist: inactive; IMPase inh: inactive; ALDH1A1 inh: inactive; HPGD inh: inactive; PNC inhibitor: inconclusive

What do the screens show for `COCCc1ccc(OCC(O)CNC(C)C)cc1` (configuration not stated)?
IMPase Li cell: inactive; NPSR antagonist: inconclusive; ALDH1A1 inh: inactive; HPGD inh: inactive; PNC inhibitor: -91

What do the screens show for `CCCCn1c(SCC(=O)c2ccc(OC)c(OC)c2)nc2cc(S(N)(=O)=O)ccc21`?
IMPase Li cell: inconclusive; NPSR antagonist: inactive; IMPase inh: inactive; ALDH1A1 inh: inconclusive; HPGD inh: inactive; PNC inhibitor: inconclusive

What do the screens show for `CC1CCCN(c2nc3c(c(=O)n(C)c(=O)n3C)n2Cc2ccccc2)C1` (configuration not stated)?
IMPase Li cell: inactive; NPSR antagonist: inactive; IMPase inh: inactive; ALDH1A1 inh: 1.8µM; HPGD inh: inactive; PNC inhibitor: inactive

Results for COC(=O)c1ccc(C(=O)Nc2cc(Cl)ccc2Cl)cc1NC(=O)c1ccc(N(C)C)cc1 ?
IMPase Li cell: inactive; NPSR antagonist: inactive; IMPase inh: inactive; ALDH1A1 inh: inactive; HPGD inh: inactive; PNC inhibitor: inactive

How did O=C(NCc1cccnc1)c1cn(-c2ccccc2)nc1-c1ccccc1 do in these assays?
IMPase Li cell: inactive; NPSR antagonist: inactive; ALDH1A1 inh: 4.47µM

Results for CCCCC(CC)C1OCC(CN2CCCCC2)O1 (configuration not stated) ?
NPSR antagonist: inactive

Results for O=C(CCC(=O)CCN1CCCCC1)CCN1CCCCC1 ?
IMPase Li cell: inactive; NPSR antagonist: inactive; IMPase inh: inactive; ALDH1A1 inh: 0.631µM; HPGD inh: inactive; PNC inhibitor: inconclusive

How did O=C(Cn1cnc2c(nnn2Cc2ccccc2)c1=O)c1ccccc1 do in these assays?
IMPase Li cell: inactive; NPSR antagonist: inactive; IMPase inh: inactive; ALDH1A1 inh: inactive; HPGD inh: 22.4µM; PNC inhibitor: inactive

How did COc1ccc2c(C(=O)CN(C)C3CCCCC3)c[nH]c2c1 do in these assays?
IMPase Li cell: inactive; NPSR antagonist: inactive; IMPase inh: inactive; ALDH1A1 inh: inconclusive; HPGD inh: inactive; PNC inhibitor: -100.0

Results for COC(=O)[C@H](COC(C)(C)C)NC(=O)O[C@@H]1C(=O)c2cc(Br)ccc2O[C@H]1c1ccc2c(c1)OCO2 ?
IMPase Li cell: inactive; ALDH1A1 inh: inactive; HPGD inh: inactive

Results for Cc1cc(C)c2c(=O)n(CC(=O)NC3CCCC3)sc2n1 ?
NPSR antagonist: inactive

What do the screens show for `CCN(CC)C1CC(=O)N(c2cccc(C)c2)C1=O` (configuration not stated)?
IMPase Li cell: inactive; NPSR antagonist: inactive; IMPase inh: inactive; ALDH1A1 inh: 3.55µM; HPGD inh: inactive; PNC inhibitor: inactive

What do the screens show for `O=C(OCn1ncc(Cl)c(Cl)c1=O)c1ccc(C(F)(F)F)cc1`?
IMPase Li cell: inactive; NPSR antagonist: inactive; IMPase inh: inactive; ALDH1A1 inh: 3.5µM; HPGD inh: inactive; PNC inhibitor: inactive

Results for COc1ccc(/C=C(\C#N)C(=O)OCC(=O)Nc2ccc(C(C)(C)C)cc2)cc1 ?
IMPase Li cell: inactive; NPSR antagonist: inactive; ALDH1A1 inh: 22.4µM; HPGD inh: inconclusive; PNC inhibitor: inactive

Results for Cc1nn(Cc2ccccc2)c(C)c1NC(=O)CSc1nc(C2CC2)nc2c1cnn2-c1ccccc1 ?
IMPase Li cell: inactive; NPSR antagonist: inactive; IMPase inh: inactive; ALDH1A1 inh: inactive; HPGD inh: inactive; PNC inhibitor: -88

What do the screens show for `O=C(Nc1ccc(Cl)cc1)Nc1nnc(CSCc2ccccc2Cl)s1`?
IMPase Li cell: inactive; NPSR antagonist: inactive; IMPase inh: inactive; ALDH1A1 inh: inactive; HPGD inh: inactive; PNC inhibitor: inactive

How did CCOC(=O)c1c(C)[nH]c(C)c1C(=O)COC(=O)CNC(=O)c1ccc(OCC)cc1 do in these assays?
IMPase Li cell: inactive; NPSR antagonist: inactive; IMPase inh: inactive; ALDH1A1 inh: inactive; HPGD inh: inactive; PNC inhibitor: inactive

Compound activity from PubChem BioAssay.
